KCNH2 3.1 block: KCNH2 3.1 (human) potassium channel inhibition. activity change, % (tested at about 1.8 µM). 0.95% of 340,000 active. U2OS KCNH2 3.1, thallium flux FluxOr; hits give low values;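 active = maximum activity change below -70%; inconclusive = maximum activity change from -70% to -50%; inactive = maximum activity change above -50%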;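 also: thallium influx rate constant from kinetic fluorescence after stimulation buffer; % is scaled to controls: 0 for no effect and ±100 for the full control effect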
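Measured as rate of thallium-driven FluxOr signal in transduced U2OS cells carrying the 3.1 channel, read kinetically for 2 min upon stimulation; values are rate constants scaled to DMSO control wells.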
MCF10A rerep: inducers of DNA re-replication in MCF 10A breast cells. Potency, µM (series often up to 46.1 µM), for inactives: top-dose activity, positive = re-replication, most hits filed as activators. MCF 10A DNA re-replication, Hoechst nuclear intensity, 48 h. 2.9% of 350,000 active; also: potency is read from the fitted curve at half-maximal effect; % of control where 0% means no effect; nearly all actives have a fitted effect of over 50% in size
hERG WT inh: KCNH2 (human, wildtype) channel inhibition | Q12809 | U2OS, BacMam KCNH2, thallium flux FluxOr; hits give low values | activity change, % at 1.84 µM | 0.37% of 340,000 active | AID 720551;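 active = maximum activity change below -70%; inconclusive = maximum activity change between -70% and -50%; inactive = maximum activity change above -50%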; also: % is scaled to controls: 0 for no effect and ±100 for the full control effect
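U2OS cells were transduced with wild-type KCNH2 virus (2.03 x 10^8 / mL) for 4 h at room temperature, then cultured overnight at 37 C. Thallium flux was read with FluxOr dye. Rate constants were normalized to DMSO controls.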
KB-V1 cytotox: kills drug-selected multidrug resistant KB-V1 cells | AID 1347076 | KB-V1 MDR cells viability, CellTiter-Glo, 72 h | 3.4% of 400,000 active | Potency, µM (top dose mostly 46.1 µM), most hits filed as cytotoxic; also: potency is read from the fitted curve at half-maximal effect; % is scaled to controls: 0 for no effect and ±100 for the full control effect; nearly all actives have a fitted effect of over 60% in size
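Following 72 h at 37 degrees C with compound, KB-V1 cell viability was read by CellTiter-Glo luminescence, medium being phenol-red-free DMEM plus 10% FBS; concentration-response parameters came from normalized, curve-fitted qHTS data.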
SW480 rerep: induces DNA re-replication in SW480 colon adenocarcinoma cells | 1.8% of 340,000 active | SW480 DNA re-replication, Hoechst DNA content imaging, 48 h | AID 624297 | Potency, µM (doses to about 46.1 µM), inactives show at the highest dose re-replication activation, actives largely listed as activators; also: potency is read from the fitted curve at half-maximal effect; % of control where 0% means no effect; nearly all actives have a fitted effect of over 55% in size
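Treated cells incubate 48 hr (37 C, 5% CO2), are stained 40 min with Hoechst, and nuclear fluorescence is enumerated; a rise in nuclei with high DNA signal marks re-replication.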
KB-3-1 cytotox: KB-3-1 parental cell cytotoxicity; KB-3-1 viability, CellTiter-Glo ATP luminescence, 72 h; Potency, µM (series often up to 46.1 µM), usual class: cytotoxic; 1.4% of 400,000 active; AID 1347075; also: potency is read from the fitted curve at half-maximal effect; % is scaled to controls: 0 for no effect and ±100 for the full control effect; nearly all actives have a fitted effect of over 60% in size
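Using CellTiter-Glo luminescence, growth of non-resistant KB-3-1 adenocarcinoma cells is assessed 72 h after pin-tool compound addition at 37 °C. Normalized responses across the concentration series yield fitted curves.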
* hit, by the source's call; i = inactive; ? = inconclusive; / = no result given. Rows were chosen to be rich in hits. Some 7.6% of all compounds tested hit in one or more screens of this group. Unless noted, calls follow the shape of the dose curve; as a rule, active = well fitted curve in the direction sought with a large enough effect; inconclusive = small, poorly fitted or top-dose-only effect, or another doubt; inactive = no such curve, though single readings can be large; an effect the other way counts as inactive or inconclusive.

SMILES	KCNH2 3.1 block	MCF10A rerep	hERG WT inh	KB-V1 cytotox	SW480 rerep	KB-3-1 cytotox
Cc1cc(C(=O)O)cc(S(=O)(=O)Nc2ccccc2C(=O)NC(C)c2ccccc2)c1C (configuration not stated)	9	0%	42	i	3%	i
COc1ccc(C2CC(c3cccs3)=NN2C(=O)COC(=O)c2cncc(Br)c2)cc1OC (configuration not stated)	0	2%	-3	?	2%	i
Cn1c(=O)c2[nH]c(CCC3CCCC3)nc2n(C)c1=O	-13	-2%	1	23µM*	-2%	i
CC(C)(C)n1nnnc1C(c1ccccc1)N1CCN(CCN2CCOCC2)CC1 (configuration not stated)	/	/	/	i	/	i
Cc1ccc(SCc2cc(=O)[nH]c(Nc3nc(C)c4ccccc4n3)n2)cc1	-8	8%	18	9.2µM*	-5%	i
Cc1ccc(-c2csc(-c3c[nH]c4ccccc34)n2)c(C)c1	-1	15µM*	1	?	?	?
CCOc1ccccc1N1CCN(C(=O)CSc2ccc3c(c2)OCCO3)CC1	14	22%	16	12µM*	-9%	i
CN(CCC#N)C(=O)COC(=O)c1c2c(nc3ccccc13)/C(=C\c1ccco1)CC2	-4	?	1	i	4.1µM*	i
COc1ccc(NS(=O)(=O)c2cccc(NC(=O)c3ccc(Cl)nc3)c2)cc1	-21	-7%	-1	2.9µM*	?	?
CCN(CC)CCCN1CC(O)=C(c2nc3ccccc3s2)C1=N	-8	-1%	24	i	1%	i
Cc1cccc(NC(=O)CNC(=O)Cc2ccc3c(c2)OCCO3)c1C	-11	-4%	5	i	-23%	i
COc1ccc(Cn2c(SCC#N)nc3ccc(N4CCOCC4)cc3c2=O)cc1	16	21µM*	6	i	1%	i
O=C(NNC(=O)c1cccnc1SCc1cccc([N+](=O)[O-])c1)c1ccc(F)cc1	15	10%	2	16µM*	2%	?
COc1ccc(OC)c(CCNC(=O)c2c(C)nn(-c3ccc(F)cc3)c2-n2cccc2)c1	/	/	/	12µM*	/	?
O=C(O)/C=C/c1cn(-c2ccccc2)nc1-c1ccc(-c2ccc([N+](=O)[O-])cc2)o1	-7	3.3µM*	-6	i	?	i
Cc1cccc(N2CCN(C(=O)c3ccc(S(=O)(=O)N(C)c4ccccc4)cc3)CC2)c1C	-13	5.2µM*	11	23µM*	10µM*	?
Cc1ccc2nc(NC(=O)Cn3nc(C)c([N+](=O)[O-])c3C)sc2c1	-94*	7%	-8	i	-2%	i
CC(=O)c1cccc(NC(=O)COC(=O)Cn2cnc3ccccc32)c1	-30	14%	-5	?	9%	?
COc1ccc(OC)c(CN2CCN(C(=O)c3ccco3)CC2)c1	9	-5%	-20	i	-11%	i
O=C(NCc1ccco1)c1cnn2c(C(F)F)cc(-c3ccccc3)nc12	1	8.2µM*	-4	i	17%	i
COc1ccc(/C=C2/SC(=O)N(CCC(=O)Nc3ccccc3C(=O)O)C2=S)cc1	6	6%	-11	i	0%	i
Cc1ccnc(NC(=S)N2CCN(c3ccc(O)cc3)CC2)c1	/	/	/	i	/	i
Cc1onc(-c2c(F)cccc2Cl)c1C(=O)OCC(=O)N(C)c1ccccc1	1	/	16	i	/	i
O=C(CSc1nc2ccccc2[nH]1)N1CCOCC1	/	/	/	?	/	i
CCc1ccc2oc(-c3ccc(OC)cc3)cc(=Nc3cccc(C(=O)O)c3)c2c1	0	23µM*	1	i	25%	i
SMILES	KCNH2 3.1 block	MCF10A rerep	hERG WT inh	KB-V1 cytotox	SW480 rerep	KB-3-1 cytotox
O=C(Nc1ccc(Nc2ccccc2)cc1)c1cc([N+](=O)[O-])ccc1Cl	-5	4%	-7	i	-4%	i
CC(C)(C)[C@H]1COC(=O)CC/C=C\C[C@H](CC(=O)N(CCO)Cc2ccccc2)C(=O)N1	/	14%	/	i	-4%	i
CCN(CC)C(=O)Cn1nnc2sc(-c3ccccc3)cc2c1=O	/	/	/	i	/	i
O=C(CCCN1C(=O)/C(=C\c2ccccc2)SC1=S)Nc1ccc(O)cc1C(=O)O	-116*	1%	2	?	7%	i
Cc1noc(C)c1COc1ccccc1C(=O)NCCc1ccc(Cl)cc1	-2	11%	-3	?	-1%	i
Cc1cccc(Nc2nc(N)nc(CN3CCN(c4ccccc4)CC3)n2)c1	?	0%	20	15µM*	-7%	i
NNC(=O)CN1C(CN2CCOCC2)=Nc2ccc(Br)cc2C1c1ccccc1 (configuration not stated)	-73*	-13%	-32	i	-13%	i
O=C(O)C1CCCCC1C(=O)NC1C2CC3CC(C2)CC1C3 (configuration not stated)	-5	11%	2	?	1%	i
N=c1sccn1CC(=O)Nc1cccc(S(=O)(=O)N2CCCCCC2)c1	-71*	16%	/	i	-41%	i
Cc1cccc(NC(=O)CSc2nc3ccccc3o2)c1	1	5%	-16	i	-5%	i
Oc1c(C(Nc2ccccn2)c2ccccc2)cc(Cl)c2cccnc12 (configuration not stated)	/	/	/	i	/	?
Cc1nn(CC(=O)NCCC2=CCCCC2)c(C)c1[N+](=O)[O-]	13	-3%	6	i	-97%	i
N#Cc1ccc(CSc2nnc(Cc3cccs3)n2Cc2ccco2)cc1	-20	-13%	-12	?	-2%	i
Cc1nc(C(F)(F)F)ccc1C(=O)N1CCC1(C)C(=O)NS(=O)(=O)c1ccc2c(c1)CCO2 (configuration not stated)	/	/	/	i	/	i
O=C(c1cccnc1)N1CCN(c2ccc([N+](=O)[O-])cc2Cl)CC1	-120*	-5%	9	i	-4%	i
